Among the data in PubChem BioAssay (Tox21) are Potency and outcome values, retold here.

Assay [1] can be described thus: qHTS assay to identify small molecule antagonists of the vitamin D receptor (VDR) signaling pathway - cell viability counter screen (AID 743225). Further: nearly all actives have a fitted effect of over 50% in size. Further: potency means the concentration at half of the fitted maximal effect. An outline of the steps: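 VDR-UAS-bla HEK 293T cells were plated and incubated 4 h at 37C, then dosed with compound plus 3 nM (final) 1-alpha,25-dihydroxyvitamin D3 for 16 h. After the 2 h beta-lactamase read, viability in the same wells was read as CellTiter-Glo luminescence after 30 min at room temperature.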
For orientation: qHTS replaces the single test concentration by a dilution series.

Assay [2] can be described thus: qHTS assay to identify small molecule agonists of the NFkB signaling pathway (AID 1159509; active means well fitted curve in the direction sought with a large enough effect in the signal ratio in the repeat runs, not every such curve was filed as active; the % refers to the signal ratio). An outline of the steps: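 Beta-lactamase reporter assay run in quantitative high-throughput format on an NF-kB-responsive ME-180 line, with 5 hr compound treatment and a FRET-based blue/green fluorescence readout.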
Assay [3] in a line: qHTS assay to identify small molecule agonists of the endoplasmic reticulum stress response signaling pathway (AID 1159516; active means well fitted activation curve with a large enough effect in the signal ratio in the repeat runs, not every such curve was filed as active; the % refers to the signal ratio; further: potency means the concentration at half of the fitted maximal effect). An outline of the steps: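 Fluorescence at 460 and 530 nm (405 nm excitation) reports beta-lactamase from an ER stress response element in HeLa cells treated 5 hr at 37 C.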
The nature of assay [4]: qHTS assay to identify small molecule agonists of the endoplasmic reticulum stress response signaling pathway - cell viability counter screen (AID 1159517; calls by dose curve; further: nearly all actives have a fitted effect of over 50% in size). The procedure, abridged:
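Cytotoxicity of test compounds toward ESRE-bla HeLa cells was assessed after 5 hr exposure. The luminescent CellTiter-Glo signal was measured 30 min after reagent addition.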

Assay [5] in a line: qHTS assay to identify small molecule antagonists of the retinoid-related orphan receptor gamma (ROR-gamma) signaling pathway - cell viability counter screen (AID 1159520). Further: nearly all actives have a fitted effect of over 50% in size. Further: potency means the concentration at half of the fitted maximal effect. The procedure, abridged: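 Tet-on ROR gamma CHO cells (1,000/well) were plated 4 hr, given compounds in DMSO for 2 hr at 37 C, then induced with 1 uM final doxycycline for 16 hr. Viability was read as ATP by CellTiter-Glo luminescence after 30 min.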

A short description of assay [6]: qHTS assay to identify small molecule agonists of the AP-1 signaling pathway - cell viability counter screen (AID 1159525; calls by dose curve; further: nearly all actives have a fitted effect of over 55% in size; further: potency means the concentration at half of the fitted maximal effect). An outline of the steps: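 Each titration point was normalised to DMSO and tetra n-octyl ammonium bromide controls. The read was Cell Titer Glo luminescence after 30 min at RT, following 5 h compound exposure of ME-180 AP-1-bla cells at 37 °C.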

Assay [7] in a line: qHTS assay to identify small molecule agonists of the AP-1 signaling pathway (AID 1159526; calls by dose curve).
In assay [8] the target is Retinoic acid receptor RXR-alpha (Homo sapiens) (UniProt P19793). In words: qHTS assay to identify small molecule agonists of the RXR signaling pathway (AID 1159527; calls by dose curve; further: nearly all actives have a fitted effect of over 35% in size). An outline of the steps: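 GeneBLAzer RXR-alpha-UAS-bla HEK 293T cells in 2% charcoal-stripped FBS medium were exposed to compounds for 16 hr at 37 C in agonist mode. Beta-lactamase reporter read as 460/530 nm FRET ratio after 2 hr substrate loading.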
Retinoic acid receptor RXR-alpha (Homo sapiens), sequence (P19793 whole entry, looked up): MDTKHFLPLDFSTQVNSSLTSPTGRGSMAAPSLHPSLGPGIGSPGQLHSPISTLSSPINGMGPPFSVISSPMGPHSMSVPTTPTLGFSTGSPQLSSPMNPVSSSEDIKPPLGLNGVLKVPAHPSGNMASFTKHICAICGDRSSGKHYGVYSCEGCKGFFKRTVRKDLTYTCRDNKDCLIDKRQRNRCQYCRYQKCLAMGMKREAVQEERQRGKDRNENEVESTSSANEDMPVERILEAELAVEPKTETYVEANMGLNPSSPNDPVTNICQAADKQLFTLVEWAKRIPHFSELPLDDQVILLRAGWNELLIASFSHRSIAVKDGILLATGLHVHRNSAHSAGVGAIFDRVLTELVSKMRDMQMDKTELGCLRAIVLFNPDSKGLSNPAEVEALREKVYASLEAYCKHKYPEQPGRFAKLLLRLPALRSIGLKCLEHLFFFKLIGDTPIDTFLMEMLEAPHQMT

Assay [9] can be described thus: qHTS assay to identify small molecule agonists of the RXR signaling pathway - cell viability counter screen (AID 1159529). Further: nearly all actives have a fitted effect of over 50% in size. Further: potency means the concentration at half of the fitted maximal effect. An outline of the steps:
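RXR-alpha-UAS-bla HEK 293T cells in medium with 2% charcoal-stripped FBS were pre-incubated 5 hr, then compound-treated 16 hr at 37 C. Viability was read by CellTiter-Glo luminescence in the same wells as the beta-lactamase assay, with tetraoctyl ammonium bromide as positive control.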

The nature of assay [10]: qHTS assay to identify small molecule antagonists of the retinoid acid receptor (RAR) signaling pathway - cell viability counter screen (AID 1159551). Further: nearly all actives have a fitted effect of over 35% in size. An outline of the steps:
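In this counter screen, the RARE-luciferase line C3RL4 was exposed for 6 h at 37 C and 5% CO2 to compounds with retinol at 1 uM final. Cellular ATP, read by luminescence, served as the viability measure.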

The nature of assay [11]: qHTS assay to identify small molecule agonists of the retinoic acid receptor (RAR) signaling pathway (AID 1159553). Further: potency means the concentration at half of the fitted maximal effect. The note with it: C3RL4 RARE luciferase reporter, agonist, 6 h; activation: at 73.3 µM (top of the series). The procedure, abridged:
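In this cell-based screen, 1,000 C3RL4 cells per well were cultured overnight, dosed with test chemicals in DMSO for 6 hr, and assessed for RARE luciferase luminescence.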

In assay [12] the target is Nuclear receptor ROR-gamma (Homo sapiens) (UniProt P51449). Put plainly: qHTS assay to identify small molecule antagonists of the retinoid-related orphan receptor gamma (ROR-gamma) signaling pathway (AID 1159521; further: nearly all actives have a fitted effect of over 50% in size; further: potency means the concentration at half of the fitted maximal effect). An outline of the steps: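 Tet-on ROR-gamma CHO cells with ROR response element-luciferase reporter; compounds added 2 hr before 1 uM doxycycline induction, then 16 hr at 37 C. Antagonism scored as decreased ONE-Glo luminescence.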

Assay [13] can be described thus: qHTS assay to identify small molecule antagonists of the retinoic acid receptor (RAR) signaling pathway (AID 1159552; further: nearly all actives have a fitted effect of over 50% in size; further: potency means the concentration at half of the fitted maximal effect). An outline of the steps: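 Retinol signaling pathway inhibitors screened in C3RL4 RARE-luciferase reporter cells seeded overnight at 37 C, then compounds added with 1 uM (final) retinol as pathway substrate. After 6 hr at 37 C, luciferase luminescence read after 30 min at room temperature.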

The nature of assay [14]: qHTS assay to identify small molecule antagonists of the estrogen related receptor (ERR) signaling pathway - cell viability counter screen (AID 1224818). The procedure, abridged:
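Viability of ERR cells, CellTiter-Fluor fluorescence; 17.5 h compound exposure at 37 C, DMSO vehicle; 30 min reagent incubation at 37 C/5% CO2.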

The nature of assay [15]: qHTS assay to identify small molecule antagonists of the estrogen related receptor signaling pathway with the pleiotropic PPARgamma coactivator (PGC) cell viability counter screen (AID 1224822). An outline of the steps:
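17.5 h compound treatment of PGC/ERR cells at 37 C; readout CellTiter-Fluor fluorescence; run alongside the PGC/ERR antagonist screen to flag cytotoxic compounds.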

The structures appear in SMILES notation. Several values for one entry are separate records, joined by “and”; a condition that tells them apart may be missing. Equal values may be shown once. Results filed as inconclusive are left out. More than one record can exist for a structure, and the calls need not agree. Activity calls are given as the source filed them. Unless noted, the call rests on the fitted dose curve; in most records, active means well fitted curve in the direction sought with a large enough effect in the repeat runs; inconclusive means weak or mixed curves; inactive means no such curve, though single readings can be large; an effect the other way counts as inactive or inconclusive.

Regarding `Cc1cc2c(OCC(CNC(C)(C)C)OC(=O)c3ccccc3)cccc2[nH]1` (configuration not stated), the Potency entry in assay [1], in assay [2], in assay [3], in [4], in [5] and in assay [6] was “inactive” in each case. Further, the Potency entry in [7], in assay [8], in assay [9], in assay [10] and in assay [11] was “inactive” throughout.
For `C=C/C(C)=C/C/C=C(\C)CCC=C(C)C`, the Potency entry in assay [1], in [2], in assay [3], in assay [4], in assay [12] and in [6] was “inactive” each time. In addition, the Potency result in assay [7] and in assay [10] was “inactive” each time.
In the case of `O=C=Nc1cccc(C(F)(F)F)c1`, the Potency result in assay [2], in [3], in assay [4], in assay [12], in assay [6] and in [7] was “inactive” in each case. The Potency result in [8] and in [10] was “inactive” throughout.
As to `O=C(CCCN1CC=C(n2c(=O)[nH]c3ccccc32)CC1)c1ccc(F)cc1`, the Potency result in [1], in [2], in assay [3], in assay [4], in assay [12] and in [7] was “inactive” throughout. Also, the Potency entry in assay [10] and in assay [13] was “inactive” throughout.
For `O=C1c2ccccc2C(=O)N1CCc1noc(-c2ccc(CN3CCCCCC3)s2)n1`, the Potency entry in [1], in assay [2], in assay [3], in [4], in assay [5] and in assay [7] was “inactive” throughout. The Potency result in assay [9], in assay [10], in assay [13] and in assay [11] was “inactive” throughout.
For `CCC(OCCCOC)OC(C)=O` (configuration not stated), the Potency entry in [1], in [2], in [3], in assay [4], in [12] and in assay [6] was “inactive” in each case. Further, the Potency entry in assay [7], in assay [8], in [9], in [10], in assay [13] and in assay [11] was “inactive” throughout.
As to `CCCCCCNC(=O)n1cc(F)c(=O)[nH]c1=O`, the Potency entry in [2], in assay [3], in assay [4], in assay [5], in [12] and in assay [7] was “inactive” throughout. Besides, the Potency result in [9], in assay [13] and in assay [11] was “inactive” throughout.
For `O=C(O)C[C@H](NC(=O)OCc1ccccc1)C(=O)O`, the Potency result in [2], in assay [3], in assay [4], in assay [12], in [6] and in [7] was “inactive” each time. Further, the Potency entry in assay [8], in assay [9], in assay [10], in assay [13] and in assay [11] was “inactive” throughout.
For the compound `CC(CC1c2ccccc2CCc2ccccc21)CN(C)C` (configuration not stated), the Potency result in [2], in assay [3], in assay [4], in assay [5], in assay [6] and in assay [8] was “inactive” each time. In assay [10], the Potency entry was “inactive”.
As for `CC(=O)c1cc2ccccc2s1`, the Potency entry in [1], in assay [2], in assay [3], in [4], in assay [12] and in [6] was “inactive” each time. The Potency result in [7], in assay [8], in [9], in [10], in assay [13] and in assay [11] was “inactive” in each case.
In the case of `CCCCN(CCN(CCCC)C(=O)N1CCOCC1)C(=O)N1CCOCC1`, the Potency result in assay [1], in assay [2], in assay [3], in [4], in assay [5] and in [6] was “inactive” each time. Also, the Potency result in assay [8], in [9], in assay [10] and in assay [13] was “inactive” throughout.
In the case of `C[C@]12CC[C@@H]3c4ccc(O)cc4CC[C@H]3[C@@H]1CC[C@@H]2OC(=O)CCC1CCCC1`, the Potency result in assay [1], in assay [2], in assay [3], in assay [4] and in assay [10] was “inactive” in each case. Further, the Potency is 43.3 µM (active) in assay [5]; 30.6 µM (active) in assay [12]; 49 µM (active) and 26.8 µM (active) in [9]; 61.1 µM (active) and inactive in [13].
Take `Brc1cc(Br)c(Oc2cc(Br)c(Br)cc2Br)cc1Br`: the Potency entry in [1], in assay [2], in [3], in [4], in assay [5] and in assay [12] was “inactive” in each case. The Potency entry in assay [10] was “inactive”.
In the case of `O=C(O)CCCCCCCCCCCBr`, the Potency entry in assay [2], in assay [3], in assay [4], in [12], in [6] and in assay [7] was “inactive” each time. Moreover, the Potency result in assay [8], in assay [10] and in [13] was “inactive” throughout.
In the case of `O=C1c2ccccc2C(=O)C1c1ccc(Br)cc1`, the Potency result in assay [1], in [2], in assay [3], in [4], in assay [12] and in [7] was “inactive” each time. The Potency entry in [9], in [10], in assay [13] and in assay [11] was “inactive” throughout.
For `CCC(=O)OC`, the Potency entry in assay [2], in assay [3], in assay [4], in assay [5], in assay [6] and in [7] was “inactive” in each case. Also, the Potency result in assay [8], in assay [9], in [10], in [13] and in [11] was “inactive” in each case.
On to `Nc1nc2ccc([N+](=O)[O-])cc2s1`, for which the Potency entry in assay [2], in [3], in assay [4], in [5], in [13] and in [11] was “inactive” throughout. Besides, the outcome in [14] and in assay [15] was inactive.
For `O[C@@H]1CO[C@H]2[C@@H]1OC[C@@H]2O`, the Potency entry in assay [2], in assay [3], in assay [4], in assay [12], in [7] and in assay [8] was “inactive” in each case. Besides, the Potency result in assay [9], in [10], in [13] and in assay [11] was “inactive” in each case.
`O=c1cc(-c2ccccc2)oc2cc(O)cc(O)c12`: the Potency entry in assay [1], in assay [2], in [3], in assay [4], in assay [5] and in assay [6] was “inactive” throughout. For the same compound, the Potency result in assay [9] and in [13] was “inactive” in each case. Also, the Potency in [11] was 969 nM (active).
In the case of `COc1ccccc1NC(=O)c1cc2ccccc2cc1O`, the Potency in [1] is 38.9 µM (active); in assay [12], 30.6 µM (active). The Potency result in assay [2], in assay [3], in assay [4], in assay [6], in assay [7] and in [9] was “inactive” each time. The Potency result in assay [10] and in assay [13] was “inactive” throughout.
As for `Cc1cc(C)c(N)cc1C`, the Potency entry in assay [2], in assay [3], in assay [4], in assay [12], in assay [6] and in [7] was “inactive” each time. The Potency result in assay [8], in assay [9], in assay [10], in assay [13] and in assay [11] was “inactive” throughout.
As to `COc1ccccc1N1CCN(CC(O)COc2cccc3ccccc23)CC1` (configuration not stated), the Potency result in [1], in [2], in assay [3], in assay [4], in assay [5] and in assay [10] was “inactive” throughout. In addition, in assay [11], the Potency entry was “inactive”. Also, the Potency is 23.9 µM (active) in [6], 12 µM (active) in [9] and 26.6 µM (active) in [13]. Besides, the outcome in assay [14] and in assay [15] was inactive.
In the case of `COc1ccccc1N1CCN(CCCCNC(=O)c2ccc(-c3ccc(C(C)=O)cc3)cc2)CC1`, the Potency result in [1], in assay [2], in assay [3], in assay [4], in assay [5] and in assay [6] was “inactive” each time. Also, the Potency entry in assay [7], in [9], in assay [10], in [13] and in [11] was “inactive” in each case.
`OCCOCC#CCOCCO`: the Potency entry in assay [2], in assay [4], in [12], in assay [6], in assay [7] and in assay [8] was “inactive” each time. The Potency entry in assay [9] and in assay [10] was “inactive” throughout. Besides, the Potency in [3] was 49 µM (active).
